Reference: publication PMC7826789 (International Journal of Molecular Sciences, 2021)

Assays:
Conditions in all cases: Compound Concentration (nM):1000
CSF1R = system: CSF1R
CSK = system: CSK
CSNK1A1L = system: CSNK1A1L
CSNK1A1 = system: CSNK1A1
CSNK1D = system: CSNK1D
CSNK1E = system: CSNK1E
CSNK1G1 = system: CSNK1G1
CSNK1G2 = system: CSNK1G2
CSNK1G3 = system: CSNK1G3
CSNK2A1 = system: CSNK2A1
CSNK2A2 = system: CSNK2A2
CTK = system: T1, CTK
T1 construct: gene MATK

DAPK1 = system: DAPK1
DAPK2 = system: DAPK2
DAPK3 = system: DAPK3
DCAMKL1 = system: T2, DCAMKL1
T2 construct: gene DCLK1

DCAMKL2 = system: T3, DCAMKL2
T3 construct: gene DCLK2

DCAMKL3 = system: T4, DCAMKL3
T4 construct: gene DCLK3

DDR1 = system: DDR1
DDR2 = system: DDR2
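Further: KINOMEscan scanMAX binding as percent activity remaining versus control; lower means stronger binding.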

| SMILES | Percent Control (CSF1R) | Percent Control (CSK) | Percent Control (CSNK1A1L) | Percent Control (CSNK1A1) | Percent Control (CSNK1D) | Percent Control (CSNK1E) | Percent Control (CSNK1G1) | Percent Control (CSNK1G2) | Percent Control (CSNK1G3) | Percent Control (CSNK2A1) | Percent Control (CSNK2A2) | Percent Control (CTK) | Percent Control (DAPK1) | Percent Control (DAPK2) | Percent Control (DAPK3) | Percent Control (DCAMKL1) | Percent Control (DCAMKL2) | Percent Control (DCAMKL3) | Percent Control (DDR1) | Percent Control (DDR2) |
| --- | --- | --- | --- | --- | --- | --- | --- | --- | --- | --- | --- | --- | --- | --- | --- | --- | --- | --- | --- | --- |
| COc1ccccc1-c1cc(/C=C2\C(=O)Nc3ncc(Br)cc32)cc(Br)c1O [GW442130X] | 100% | 100% | 100% | 100% | 94% | 79% | 100% | 94% | 100% | 66% | 72% | 99% | 100% | 88% | 88% | 100% | 100% | 89% | 92% | 100% |
| NS(=O)(=O)c1ccc(N/N=C2\C(=O)Nc3ccc(C(=O)NCCc4c[nH]cn4)cc32)cc1 [GW300660X] | 100% | 100% | 100% | 89% | 100% | 100% | 100% | 100% | 100% | 27% | 1.4% | 100% | 44% | 100% | 15% | 65% | 100% | 100% | 100% | 100% |
| NS(=O)(=O)c1ccc(N/N=C2\C(=O)Nc3ccc(Cl)cc32)cc1 [GW280670X] | 100% | 100% | 100% | 100% | 100% | 93% | 100% | 100% | 100% | 81% | 54% | 100% | 100% | 100% | 100% | 94% | 100% | 100% | 100% | 100% |
| NS(=O)(=O)c1ccc(Nc2ncc(-c3ccccc3)o2)cc1 [GW572399X] | 100% | 100% | 100% | 100% | 100% | 83% | 100% | 100% | 100% | 76% | 53% | 100% | 100% | 100% | 100% | 83% | 100% | 100% | 100% | 100% |
| COc1cccc(-n2ncc3c(N/N=C/c4ccncc4)ncnc32)c1 [GW784752X] | 100% | 78% | 91% | 94% | 92% | 100% | 100% | 100% | 100% | 20% | 2.9% | 99% | 100% | 94% | 93% | 86% | 100% | 71% | 100% | 100% |
| COc1cccc(-c2c[nH]c3c(N/N=C/c4ccncc4)ncnc23)c1 [GW814408X] | 46% | 66% | 100% | 88% | 92% | 83% | 100% | 90% | 100% | 14% | 1.5% | 100% | 100% | 100% | 100% | 100% | 100% | 56% | 86% | 60% |
| O=C1Nc2ccc(C(=O)c3ccco3)cc2C1=Cc1cc(Cl)c(O)c(Cl)c1 [GW406108X] | 93% | 79% | 100% | 93% | 100% | 100% | 82% | 96% | 100% | 9.7% | 19% | 92% | 22% | 9.2% | 10% | 80% | 94% | 100% | 100% | 93% |
| C[C@@H](Oc1cc(-n2cnc3ccc(OC4CCN(C)CC4)cc32)sc1C(N)=O)c1ccccc1Cl [GSK579289A] | 65% | 76% | 89% | 77% | 80% | 100% | 83% | 80% | 100% | 55% | 8.4% | 100% | 29% | 49% | 28% | 70% | 83% | 89% | 92% | 90% |
| Cc1cc(O)cc(C)c1/C=C/c1cncc(C(N)=O)c1 [GW435821X] | 34% | 80% | 100% | 100% | 100% | 86% | 100% | 100% | 100% | 90% | 78% | 98% | 100% | 100% | 100% | 87% | 100% | 100% | 40% | 74% |
